Assay results: PubChem BioAssay (EPA / NIEHS)
Activity calls are given as the source filed them. The calls were made as follows: active = hit-call score of the fitted dose curve at least 0.9, where 1 is the maximum; inactive = score below 0.9.

Each compound was assayed on Urokinase-type plasminogen activator receptor (uPAR), PLAUR (gene 5329) (assay: BSK_4H_uPAR: BioMAP Diversity Plus: 4H Assay for Urokinase-type plasminogen activator receptor (uPAR) Biomarker Activity (AID 2283030)). Conditions: primary human endothelial cells (HUVEC); actives raise or lower the signal.
In short: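 Chemicals are dosed onto human vascular endothelial primary cells (umbilical vein). After 24 h, uPAR is read by ELISA. Gain or loss of signal is fitted relative to DMSO.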
For `OCCN1CCOCC1`, the outcome was “inactive”. `CC=CC(=O)C1=C(C)C=CCC1(C)C` was tested, and the outcome was “inactive”. With `CC(C)(CO)CO` the outcome was “inactive”.
